Screening results deposited in PubChem by The Scripps Research Institute Molecular Screening Center.
MITF inh – inhibitors of human MITF; O75030; AlphaScreen MITF homodimerization, bead proximity signal; inhibition, % at 2.6 µM; 0.91% of 650,000 active; in the data active = inhibition above about 50%;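 note: 0% = vehicle wells with protein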
TEAD-YAP inh – TEAD-YAP interaction inhibition; 1.4% of 640,000 active; AID 1259422; inhibition, % at 9.12 µM; HEK-TIYL cells, TEAD-Gal4/YAP UAS-luciferase luminescence; in the data active = inhibition above about 32%;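 note: 0% = median of test compound wells and 100% = reference inhibitor wells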
GPR151 ag – activators of human GPR151; Q8TDV0; PathHunter beta-arrestin GPR151 cells, luminescence; activation, % at 11.2 µM; 1% of 650,000 active; AID 1508602; in the data active = activation above about 4.9%;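 note: 0% = median of compound wells and 100% = cells with positive control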
Target sequence (Q8TDV0 whole entry, looked up): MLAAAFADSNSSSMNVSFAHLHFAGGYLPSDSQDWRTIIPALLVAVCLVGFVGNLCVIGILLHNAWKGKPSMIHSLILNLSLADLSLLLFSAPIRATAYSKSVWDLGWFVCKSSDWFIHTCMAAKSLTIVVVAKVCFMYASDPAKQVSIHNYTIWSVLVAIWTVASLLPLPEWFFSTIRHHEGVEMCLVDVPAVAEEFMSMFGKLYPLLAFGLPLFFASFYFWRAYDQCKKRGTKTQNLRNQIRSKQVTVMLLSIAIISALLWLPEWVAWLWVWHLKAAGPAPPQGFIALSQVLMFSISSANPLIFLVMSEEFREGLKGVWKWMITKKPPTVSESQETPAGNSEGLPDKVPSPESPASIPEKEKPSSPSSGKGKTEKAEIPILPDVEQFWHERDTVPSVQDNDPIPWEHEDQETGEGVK
FBW7 activator – activators of human E3 ligase FBW7; Q969H0; AlphaScreen FBW7–phospho-cyclin E peptide binding, activator screen; normalized activity (activation), % at 26.1 µM; 0.13% of 650,000 active; in the data active = normalized activity above about 1.9%;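 note: purified mutant Fbw7 with reduced substrate affinity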
GPR151 conf act – confirmation of human GPR151 activators; GPR151 PathHunter beta-arrestin cells, luminescence, 90 min; % of EA-reagent control over plate median; 6,700 tested, under 10 active; AID 1508609; shares compounds with GPR151 ag; activation, % at 11.2 µM;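 active = mean percent activation across replicates above the confirmation screen cutoff of 4.91%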
GPR119 counter – GPR119 activation, counter-screen for GPR151 activators. shares compounds with GPR151 ag. GPR119 PathHunter beta-arrestin cells, luminescence, 90 min; 0 = compound-well median, 100 = enzyme-acceptor control. activation, % at 11.2 µM. 0.3% of 6,700 active. AID 1508611;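 active = mean percent activation in the counterscreen above 29.09%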;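 note: counterscreen on off-target GPR119 to flag nonselective hits from the GPR151 activator screen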
Numbers without * were called inactive; · = not tested or not shown. Most compounds without a hit are left out; they make up all but 3.5% or so of the library.

SMILES	MITF inh	TEAD-YAP inh	GPR151 ag	FBW7 activator	GPR151 conf act	GPR119 counter
O=C(c1cccc(-n2c(=S)[nH]c3cc(Cl)ccc3c2=O)c1)N1CCCC1	40	-8	-1	0	·	·
Cc1ccc(S(=O)(=O)CCC(=O)N2CCN(c3ccccn3)CC2)cc1	4	-3	5.1*	0	0	-3
CC[C@H](C)NC(=O)CCCc1nnc2n(CCC(C)C)c(=O)c3sccc3n12	2	1	-1	0	·	·
Fc1cc(-c2ccnc(Nc3ccc(-n4cnc(C(F)(F)F)n4)cc3)n2)cc(N2CCN(C3CC3)CC2)c1	13	9	-1	0	·	·
CCOC(=O)c1cc(N2C(=O)C3C4C=CC(CC4)C3C2=O)ccc1Cl (stereo not given)	4	8	10*	0	0	7
Cc1ccc(Sc2cc(Cl)c3noc4c3c2C(=O)c2ccccc2-4)cc1	11	9	0	0	·	·
CC(=O)N1CCc2c(sc(NC(=O)Cc3cccc4ccccc34)c2C(N)=O)C1	5	-4	2	0	·	·
O=C(O)c1cccc(-c2ccc(/C=N/n3cnnc3)o2)c1	19	0	2	0	·	·
CCCN1CCC(=NNC(=O)c2ccc(Cl)cc2Cl)CC1	16	2	4.9*	0	1	6
CCC(Sc1nc2ccccc2c(=O)n1CCc1ccc(OC)c(OC)c1)C(=O)N(CC)CC (stereo not given)	19	5	6.0*	1	1	9
O=C(CNS(=O)(=O)c1ccc(Br)cc1)Nc1cccc(F)c1	12	-1	1	0	·	·
CCc1nn(CC(=O)NCCCN2CCCC2=O)c(=O)c2cc3sc(C)cc3n12	20	-6	-1	0	·	·
O=C(Nc1ccc(-c2cn[nH]c2)cc1)OCCc1ccccc1	2	-28	5.0*	0	1	8
CN1CCC(CNS(=O)(=O)CCc2ccccc2)CC1	14	2	5.7*	0	-1	-10
COc1ccc(CNC(=O)CSc2nnc3sc4ccccc4n23)cc1C(=O)O	5	4	5.5*	0	0	4
Cn1c(=O)c([N+](=O)[O-])c(NCc2ccccc2)c2ccccc21	11	-3	8.1*	0	0	0
CCOCCn1cnc2sc(C(=O)N3CCN(c4ccc(OC)cc4)CC3)c(C)c2c1=O	11	4	0	0	·	·
O=C1CN(S(=O)(=O)c2ccc3ccccc3c2)c2ccccc2N1	6	2	0	0	·	·
O=C(CSc1nnc(-c2ccncc2)n1C1CCCCC1)NC1CCCC1	9	3	-1	0	·	·
COc1cc(/C=N/NC(N)=O)cc2sc(=O)oc12	-4	7	-1	0	·	·
Cc1c(Cl)cccc1NC(=O)c1cc([N+](=O)[O-])ccc1N1CCN(C)CC1	0	11	6.2*	0	1	19
CCOC(=O)N1CCN(C(=O)c2ccc(N3CC4CC(C3)c3cccc(=O)n3C4)c(NS(=O)(=O)c3ccc(F)cc3)c2)CC1 (stereo not given)	-4	-4	-2	0	·	·
COC(=O)c1ccc(CNC(=O)c2ccc(Cl)c(S(=O)(=O)NC(C)(C)C)c2)cc1	-5	3	1	0	·	·
CC(C)=CCN1CCNC(=O)C1CC(=O)N1CCCCCC1 (stereo not given)	-2	-2	-1	0	·	·
Cc1ccc(-c2cc(C(=O)Nc3nc4ccc(Br)cc4s3)c3ccccc3n2)s1	-2	7	-1	0	·	·
SMILES	MITF inh	TEAD-YAP inh	GPR151 ag	FBW7 activator	GPR151 conf act	GPR119 counter
O=C1N[C@@H](Cc2cnc[nH]2)C(=O)N2CCN(C(=O)c3ccc(F)cc3)C[C@H]12	-20	-3	6.0*	0	1	12
Cc1ccc(-n2c(=S)sc3c(=O)n(-c4ccc(F)cc4)c(SCC#N)nc32)c(C)c1	-11	2	6.3*	0	1	7
S=C1NC2(CCCCC2)NN1c1ccccc1	13	4	6.6*	0	0	-10
Cc1cc(=O)oc2c1ccc1oc(C(=O)c3ccc(Cl)cc3)c(C)c12	-3	-5	5.7*	0	0	1
CCCCOc1ccc(-c2nnc(-c3ccc(-c4ccccc4)cc3)o2)cc1	5	2	5.5*	0	0	-10
O=[N+]([O-])c1ccccc1S(=O)(=O)NCc1ccco1	14	-23	7.1*	0	0	13
CCCCn1c(CNC(=O)c2ccc(OC)cc2)nnc1SCC(=O)OCC	14	2	6.4*	0	1	0
O=C(NCc1nc2ccccc2[nH]1)c1csc(Nc2nccc3ccccc23)n1	2	-12	0	0	·	·
COc1ccc2cc(C#N)c(SCC(=O)NCCc3ccc(OC)c(OC)c3)nc2c1	1	8	0	0	·	·
CCCc1ccc(-c2ccc(OC(F)F)cc2)nc1	10	-67	-1	0	·	·
COc1ccc(O)c(C2NC(C)(C(=O)O)C3C(=O)N(c4ccccc4OC)C(=O)C23)c1 (stereo not given)	0	-7	5.1*	0	1	4
O=C(CN1C(=O)c2ccccc2C1=O)NNC(=O)c1cc2c(s1)CCCC2	-4	-8	0	0	·	·
CS(=O)(=O)Nc1ccc(C(=O)NCCc2ccccc2)cc1	8	-35	5.7*	0	1	5
Brc1cccc(CNCc2ccncc2)c1	4	12	13*	0	1	-5
CCOC(=O)C1=C(N)OC2=C(C(=O)CC(c3ccccc3)C2)C1c1ccc(OC)cc1OC (stereo not given)	1	-9	1	0	·	·
CCCOC(=O)c1ccc(NC(=O)c2ccc(Cl)c(Cl)c2)cc1	4	-4	1	0	·	·
CCOc1ccc(C(=S)N2CCCCC2)cc1	-30	-19	6.2*	0	0	-9
O=S(=O)(NCc1ccccc1)c1ccc(Cl)c(C(F)(F)F)c1	-1	4	-1	0	·	·
CC(C)n1c(-c2csc3ccccc23)nc2c(NCCCN3CCCC3=O)ncnc21	-2	5	6.8*	0	1	-4
O=C(/C=C/c1ccc2c(c1)OCO2)Nc1ccccc1C(F)(F)F	-6	-40	1	0	·	·
O=C1CCCN1CCCNc1nc(NC2CCN(Cc3ccccc3)CC2)nc2c1ncn2CCN1CCCC1=O	-2	2	1	0	·	·
Fc1ccccc1CN1CCN(c2ccccn2)CC1	4	-13	-1	0	·	·
